Source: PubChem (The Scripps Research Institute Molecular Screening Center)
A selection: hits, their analogues and other compounds. The true share with any hit is near 2%.
M4 PAM – potentiates acetylcholine response at human M4 receptor | hit rate 0.4% among 360,000 | CHO-K1 hM4/Gqi5, Fluo-8 calcium fluorescence, ACh EC20; 0% = ACh EC20, 100% = maximal ACh | activation, % at 3 µM | AID 624126;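 active = activation above its plate's cutoff, the mean activation of sample wells plus 3 SD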
Target sequence (P08173 whole entry, looked up): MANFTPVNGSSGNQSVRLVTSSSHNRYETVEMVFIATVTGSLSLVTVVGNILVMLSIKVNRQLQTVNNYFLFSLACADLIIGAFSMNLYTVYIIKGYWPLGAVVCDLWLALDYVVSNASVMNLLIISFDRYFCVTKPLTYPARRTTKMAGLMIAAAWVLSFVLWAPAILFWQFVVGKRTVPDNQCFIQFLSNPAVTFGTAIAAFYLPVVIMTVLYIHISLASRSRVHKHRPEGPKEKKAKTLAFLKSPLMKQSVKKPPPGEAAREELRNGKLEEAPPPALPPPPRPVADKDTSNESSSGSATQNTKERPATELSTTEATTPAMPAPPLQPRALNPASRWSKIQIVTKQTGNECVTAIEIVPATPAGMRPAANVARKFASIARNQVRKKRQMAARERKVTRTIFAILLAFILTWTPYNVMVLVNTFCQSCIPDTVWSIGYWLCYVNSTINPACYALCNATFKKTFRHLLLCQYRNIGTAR
M4 ag – agonists of human muscarinic M4 receptor (CHRM4). hit rate 0.14% among 360,000. activation, % at 3 µM. CHO-K1 hM4/Gqi5, Fluo-8 calcium fluorescence; vehicle 0%, full acetylcholine response 100%. AID 624127;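 active = activation above the run mean over all test wells plus 3 SD, cut at about 32% in these data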;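 note: peak over basal fluorescence ratio per well then scaled between controls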
M1 PAM parental – M1 PAM counterscreen hit in parental CHO-K1 cells; ATP EC20, Fluo-8 calcium fluorescence; 0% at ATP EC20, 100% at ATP max; activation, % at 3 µM; hit rate 0.02% among 360,000; AID 602247;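 active = activation above the run cutoff, the mean activation of all test compounds plus 3 SD, cut at about 40% in these data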;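 note: peak over basal fluorescence ratio in a 140 s read after ATP addition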
CHO-K1 Ca ag – counter-screen for M1 agonists: effect in parental CHO-K1 cells | Fluo-8 calcium fluorescence; scaled to maximal ATP response, vehicle zero | activation, % at 3 µM | hit rate 0.48% among 360,000; in the data active = activation above about 15%;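 note: untransfected CHO-K1 host cells lacking M1 receptor as counterscreen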
CHO-K1 Ca antag – M1 antagonist counterscreen hit in parental CHO-K1 cells. ATP-induced calcium, Fluo-8 fluorescence. inhibition, % at 3 µM. hit rate 0.6% among 360,000;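 active = inhibition above a per-plate cutoff, the plate's mean sample inhibition plus 3 SD, cut at about 24% in these data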
M4 antag – blocks acetylcholine activation of human M4 receptor | P08173 | CHO-hM4 cells, ACh EC80, Fluo-8 calcium fluorescence | inhibition, % at 3 µM | hit rate 0.73% among 360,000 | AID 624125;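 active = inhibition above its plate's cutoff, the mean inhibition of sample wells plus 3 SD, cut at about 27% in these data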
Large screens that a line does not name were inactive.

CCCCOc1ccc(Br)cc1/C(C)=N/NC1=NCCN1	M4 antag 35
O=[N+]([O-])c1ccc(N2CCN(CCOCCO)CC2)c([N+](=O)[O-])c1	none
CC(NC(=O)C1CCN(S(=O)(=O)c2cccc3nonc23)CC1)c1ccccc1 (centres undefined)	none
COC(=O)c1cccc(NC(=O)CSc2nc(O)c(-c3ccccc3)c(=O)[nH]2)c1	M4 PAM 24
Cc1c(N=Nc2c(-c3ccc([N+](=O)[O-])cc3)[nH]n(C(N)=S)c2=O)cccc1[N+](=O)[O-]	none
CN(C)CCOc1ccc(-c2c(-c3ccccc3)sc3ccccc23)cc1	M4 antag 28.2
CCc1nc2ccccc2c(C(=O)Nc2cc(C)ccc2C)c1C	none
CCCC(=O)N1CCCC(c2cc(C(=O)Nc3ccccc3)no2)C1 (centres undefined)	CHO-K1 Ca antag 23.8
CC(=O)Nc1nc(-c2cccc3ccccc23)cs1	none
CC(=O)Nc1cccc(NC(=O)c2cc(-c3cccnc3)nc3ccc(Cl)cc23)c1	none
CN(Cc1ccccc1)CC1CCCN(CCc2ccccc2F)C1 (centres undefined)	none
CCCc1c(O)nc(SCCN(CCC)CCC)[nH]c1=O	CHO-K1 Ca antag 27.0
CCN1CCN(C(=O)c2cc3c(OC)c(OC)c(OC)cc3[nH]2)CC1	M4 antag 61
CN(C)S(=O)(=O)N1CCc2ccc(NC(=O)C3CCCO3)cc2C1 (centres undefined)	M4 PAM 20
CC(C)(C)NC(=O)NC(=O)CSc1nnc(-c2ccccc2F)n1N	CHO-K1 Ca antag 33
NC(Cc1ccc(C(F)(F)F)cc1)c1csc(NC(=O)NCCc2ccccc2)n1 (centres undefined)	M4 ag 39.3, M4 antag 41.3
CC(C)S(=O)(=O)c1csc(C(=O)Nc2ccc(F)cc2)c1N	CHO-K1 Ca ag 21
NC(Cc1ccc(F)cc1)c1csc(NC(=O)NC(c2ccccc2)c2ccccc2)n1 (centres undefined)	M4 antag 27.8
CCn1nc(C(=O)OCC(=O)c2ccc(F)cc2)c2ccccc2c1=O	M4 PAM 28.0
CCCCCCCCCCOC(=O)Cn1c(COc2ccccc2)[n+](C)c2ccccc21	M4 antag 38
COc1cc2c(cc1OC)CN(C(=O)c1cccc(S(=O)(=O)N(C)C)c1)CC2	M4 antag 29
O=C(c1ccccc1)N1CCN(C(=O)c2ccc3c(c2)OCCO3)CC1	none
O=C(NCc1ccco1)c1ccc(CS(=O)c2ccccc2Cl)o1 (centres undefined)	none
CCOc1ccc(/C=N/Nc2ccc(C(F)(F)F)cc2[N+](=O)[O-])cc1O	CHO-K1 Ca ag 17.7
COc1ccc2oc(C(=O)OCC(=O)N3CC(C)CC(C)C3)c(C)c2c1 (centres undefined)	none
COC(=O)Nc1ccc(S(=O)(=O)N2CCCC(C(=O)N3CC(C)OC(C)C3)C2)cc1 (centres undefined)	CHO-K1 Ca ag 16
O=C(c1cccc(F)c1)N1CCCN(C(=O)c2cccc(F)c2)CC1	none
O=C(O)c1ccc(CNC(=O)c2ccc(C(F)(F)F)cc2)cc1	none
CCN(Cc1ccccc1)C(=O)CN1C(=O)NC2(CC(C)CC(C)(C)C2)C1=O (centres undefined)	none
O=C(Cn1cccc1C(=O)c1ccccc1)NCc1ccc2c(c1)OCO2	CHO-K1 Ca antag 53.3
O=C1NC[C@@H](c2ccccc2)OC(=O)[C@H](Cc2ccc(F)cc2)C/C=C\C[C@@H]1CC(=O)N(CCO)Cc1ccccc1	M4 antag 27.3
Cc1ccc(NC(=S)Nc2ccc(Br)cc2)cc1	CHO-K1 Ca antag 34.6
O=S(=O)(NCCCc1ccccc1)c1ccccc1	none
CCCCCCCn1c(=O)c(C(=O)OC)c(N)c2ccccc21	CHO-K1 Ca ag 22.8
C[C@@H]1CN([C@@H](C)CO)C(=O)CCCn2nncc2CO[C@H]1CN(C)C(=O)OCc1ccccc1	none
CC(=O)Nc1ccc(Sc2ncccc2C(=O)Nc2ccc(F)cc2)cn1	M4 ag 94, CHO-K1 Ca ag 37
CC(C)N1CCc2c(sc(NC(=S)NC(=O)c3ccccc3)c2C#N)C1	none
COc1cc(NC(=O)COc2cc(O)c3c(c2)OC(C)(C)CC3=O)cc(OC)c1OC	CHO-K1 Ca ag 18, CHO-K1 Ca antag 37
Cc1ccc(C(=O)N2CCSC2=S)cc1	CHO-K1 Ca antag 26
Cc1cc(C)c2c(=O)n(CC(=O)N3CCN(c4ccccc4)CC3)ccc2n1	none
Cn1cnc([N+](=O)[O-])c1Sc1nc(N)nc2c1ncn2Cc1ccccc1	none
O=[N+]([O-])c1cc([N+](=O)[O-])c(Oc2ccc(F)cc2F)cc1NN1CCCCC1	M4 PAM 27
O=C(O)c1cccc(-c2ccc(/C=N/Nc3ccc([N+](=O)[O-])cc3)o2)c1	CHO-K1 Ca ag 18.0, M4 antag 27.3
CC(C)C(=O)Nc1cccc(C(=O)Nc2cc([N+](=O)[O-])ccc2F)c1	none
CC(=O)c1ccc(OCc2cc(C(=O)N3CCC(c4ccncc4)CC3)no2)cc1	CHO-K1 Ca ag 15.2
CCN(CC)C(=O)COc1cccc2ccccc12	M4 PAM 29.0
CCC(C)Sc1ccc(-c2nc3ccccn3c2NCc2ccccc2)cc1OC (centres undefined)	M4 antag 29
COc1ccccc1N1CCN(C2CCCN(C(=O)CCC(C)=O)C2)CC1 (centres undefined)	none
COc1cc(OC)cc(-c2cc3nc(C)c(CCC(=O)O)c(C)n3n2)c1	CHO-K1 Ca antag 39.1
N=C1C(c2ccccc2)=C(O)CN1CCO	M4 PAM 17.4
COc1ccc(C(=O)/C=C/c2cn(CC(O)CN3CCOCC3)c3ccccc23)cc1 (centres undefined)	none
O=C(c1cccnc1)N1CCN(c2ccc(Cl)cc2)CC1	M4 PAM 30
Oc1ccc(C[C@H]2CNCCN2CCc2cc(C(F)(F)F)cc(C(F)(F)F)c2)cc1	none
COc1ccc(C(=O)NNC(=S)NC(=O)c2ccc(OC)cc2)cc1	M4 ag 54.0, CHO-K1 Ca ag 34.2
Cc1cccc(NS(=O)(=O)c2ccc(C(=O)NCC3(N4CCCCC4)CCCCC3)cc2)c1C	none
COCCNC(=O)C1(C)CCN(C(=O)c2cccc(C)c2C)C1 (centres undefined)	none
